Measurements taken from PubChem BioAssay (NCI).
This is part of a sample that, as a whole, favours compounds with a hit. Of some 79,000 tested, about 15% had one in any assay. Calls of active or inactive are those of the source. Rule as the data show it: active = growth inhibition above about 70%; inactive = the rest.

Legend:
[1] = NCI Yeast Anticancer Drug Screen. Data for the rad52 strain (AID 147);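 also: 0% = growth of vehicle-treated control cultures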; conditions: S. cerevisiae rad52 mutant growth inhibition, hits give high values
How it was run: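 Growth of repair-deficient yeast cells was compared between compound-treated and vehicle-treated cultures to give percent inhibition.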

[2] = NCI Yeast Anticancer Drug Screen. Data for the wt1 strain (AID 149);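 also: 0% = growth of vehicle-treated wt1 cultures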; conditions: S. cerevisiae wt1 strain (SPY 50644) growth inhibition, hits give high values
How it was run: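 Yeast wt1 strain exposed to compounds; growth inhibition measured relative to vehicle-treated controls.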

[3] = NCI Yeast Anticancer Drug Screen. Data for the rad50EPP+ strain (AID 151);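 also: 0% = growth of vehicle-treated control cultures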; conditions: S. cerevisiae rad50 mutant strain, hits give high values
How it was run: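 Measured: growth inhibition of rad50EPP+ yeast. Reference: vehicle-treated controls. Screen uses strains with defined genetic alterations in DNA damage repair or cell cycle control.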

[4] = NCI Yeast Anticancer Drug Screen. Data for the mgt1 strain (AID 153); conditions: S. cerevisiae mgt1 mutant growth inhibition, hits give high values
How it was run: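 Compounds were applied to mgt1 mutant yeast, and growth was then compared against vehicle-treated control cultures to give percent inhibition.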

[5] = NCI Yeast Anticancer Drug Screen. Data for the rad50 strain (AID 155);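 also: 0% = growth of vehicle-only cultures of the same strain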; conditions: S. cerevisiae rad50 strain growth inhibition, hits give high values
How it was run: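 Yeast carrying a defined DNA repair defect were exposed to test compounds, and growth was compared with vehicle-treated controls to give percent inhibition.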

[6] = NCI Yeast Anticancer Drug Screen. Data for the mec2-1 strain (AID 157); conditions: S. cerevisiae mec2-1 strain, hits give high values
How it was run: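 Compounds were applied to mec2-1 yeast cells. Their growth was then compared with that of vehicle-treated cultures to give growth inhibition.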

[7] = NCI Yeast Anticancer Drug Screen. Data for the rad14 strain (AID 159);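 also: 0% = growth of vehicle-treated control cultures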; conditions: S. cerevisiae rad14 strain growth inhibition, hits give high values
How it was run: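 Yeast cells carrying a defined DNA-repair defect were exposed to compounds, and growth inhibition was calculated relative to vehicle-treated control cultures.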

[8] = NCI Yeast Anticancer Drug Screen. Data for the sgs1 mgt1 strain (AID 161);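 also: 0% = growth of cultures given vehicle only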; conditions: S. cerevisiae sgs1 mgt1 strain, hits give high values
How it was run: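 Compounds are added to genetically altered yeast, and growth is compared with cultures given vehicle alone to give percent inhibition.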

[9] = NCI Yeast Anticancer Drug Screen. Data for the CLN2oe strain (AID 163);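 also: 0% = growth of vehicle-only control cultures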; conditions: S. cerevisiae CLN2oe strain, hits give high values
How it was run: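 Cells of an engineered yeast line with disturbed cell-cycle regulation are treated with compound. Inhibition of growth is then calculated relative to the vehicle-treated reference.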

[10] = NCI Yeast Anticancer Drug Screen. Data for the cln2 rad14 strain (AID 165);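 also: 0% = growth equal to vehicle treated cultures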; conditions: S. cerevisiae cln2 rad14 strain, hits give high values
How it was run: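 Strain: cln2 rad14 yeast, altered in cell cycle control and DNA damage repair. Read-out: growth inhibition vs vehicle.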

[11] = NCI Yeast Anticancer Drug Screen. Data for the wt2 strain (AID 169);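 also: 0% = growth of vehicle-treated yeast cultures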; conditions: S. cerevisiae wt2 strain growth inhibition, hits give high values
How it was run: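 Growth of compound-treated yeast is measured and expressed as inhibition relative to vehicle-only controls.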

[12] = NCI Yeast Anticancer Drug Screen. Data for the mlh1 strain (AID 171);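 also: 0% = growth of vehicle-treated control cultures of the same strain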; conditions: S. cerevisiae mlh1 strain growth inhibition, hits give high values
How it was run: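 Test agents were incubated with yeast bearing a defined DNA damage repair or cell cycle control alteration; values are growth inhibition normalised to vehicle-treated cultures.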

[13] = NCI Yeast Anticancer Drug Screen. Data for the sgs1 strain (AID 173);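 also: 0% = growth of vehicle-only control cultures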; conditions: S. cerevisiae sgs1 mutant, hits give high values
How it was run: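 Strain with an altered DNA repair or cell cycle pathway exposed to compound. Growth then measured. Value = inhibition versus vehicle control.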

[14] = NCI Yeast Anticancer Drug Screen. Data for the mlh1 rad18 strain (AID 175); conditions: S. cerevisiae mlh1 rad18 strain growth inhibition, hits give high values
How it was run: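 A repair-deficient yeast strain is exposed to test compound, and growth is scored relative to vehicle-treated controls.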

[15] = NCI Yeast Anticancer Drug Screen. Data for the rad18 strain (AID 177); conditions: S. cerevisiae rad18 mutant growth inhibition, hits give high values
How it was run: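 DNA-repair-defective yeast; compound treatment; growth inhibition scored against vehicle.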

[16] = at 5.0 µM (retest, dose inferred, filed as 0.5)
[17] = at 50.0 µM (retest, dose inferred, filed as 5.0)

Measured: growth inhibition

CC1=NN(c2cccc(Cl)c2)C(=O)C1
inactive: [1]; at 1.2 µM -33% | [1]; at 3.7 µM -33% | [1]; at 11.0 µM -22% | [1]; at 33.0 µM -16% | [1]; at 100.0 µM 14% | [2]; at 1.2 µM -13% | [2]; at 3.7 µM -36% | [2]; at 11.0 µM -22% | [2]; at 33.0 µM -2% | [2]; at 100.0 µM 28% | [3]; at 1.2 µM -65% | [3]; at 3.7 µM -50% | [3]; at 11.0 µM -38% | [3]; at 33.0 µM -27% | [3]; at 100.0 µM -26% | [4]; at 1.2 µM -21% | [4]; at 3.7 µM -44% | [4]; at 11.0 µM -40% | [4]; at 33.0 µM 8% | [4]; at 100.0 µM 63% | [5]; at 1.2 µM -47% | [5]; at 3.7 µM -54% | [5]; at 11.0 µM -61% | [5]; at 33.0 µM -44% | [5]; at 50.0 µM 43.4% | [5]; at 100.0 µM 28% | [6]; at 1.2 µM -35% | [6]; at 3.7 µM -27% | [6]; at 11.0 µM -5% | [6]; at 33.0 µM 8% | [6]; at 50.0 µM 56.1% | [6]; at 100.0 µM 32% | [7]; at 1.2 µM -4% | [7]; at 3.7 µM -21% | [7]; at 11.0 µM -22% | [7]; at 33.0 µM 3% | [7]; at 100.0 µM 36% | [8]; [16] -12% | [8]; [17] 56% | [8]; at 50.0 µM 55.9% | [9]; at 1.2 µM -26% | [9]; at 3.7 µM -4% | [9]; at 11.0 µM -1% | [9]; at 33.0 µM -15% | [9]; at 100.0 µM 20% | [10]; [16] 39% | [10]; [17] 62% | [10]; at 50.0 µM 27.2% | [11]; at 1.2 µM -31% | [11]; at 3.7 µM -28% | [11]; at 11.0 µM -15% | [11]; at 33.0 µM 8% | [11]; at 100.0 µM 51% | [12]; at 1.2 µM -13% | [12]; at 3.7 µM -20% | [12]; at 11.0 µM -16% | [12]; at 33.0 µM 2% | [12]; at 100.0 µM 56% | [13]; at 1.2 µM -27% | [13]; at 3.7 µM -22% | [13]; at 11.0 µM -11% | [13]; at 33.0 µM 4% | [13]; at 100.0 µM 50% | [14]; at 50.0 µM 44% | [15]; at 1.2 µM -47% | [15]; at 3.7 µM -34% | [15]; at 11.0 µM -22% | [15]; at 33.0 µM -20% | [15]; at 100.0 µM 8%
active: [5]; [16] 81% | [5]; [17] 99% | [6]; [16] 74% | [6]; [17] 100% | [14]; [16] 73% | [14]; [17] 100%
